Compounds with a hit are over-represented: about 4% of the library has one in this group of screens.
TIM10 inh = inhibits growth of TIM10 yeast strain. 330,000 tested, 1.4% active. inhibition, % at 10 µM. S. cerevisiae TIM10 strain growth, BacTiter-Glo luminescence, 24 h;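 active means inhibition of 40% or more at the single tested concentration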;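 further: wild-type TIM10 isogenic control strain grown at permissive 25 °C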
NALP1 yeast inh = NALP1 inhibition | S. cerevisiae NALP1/ASC/caspase-1 growth, X-gal OD620, 72 h | inhibition, % at 10 µM | 280,000 tested, 0.61% active; in the data active means inhibition mostly above about 24%, no sharp cut-off; inactive means mostly below about 32%
tim23-1 inh = tim23-1 yeast growth inhibition; inhibition, % at 20 µM; 330,000 tested, 1.3% active; AID 463212; S. cerevisiae tim23-1 growth, BacTiter-Glo luminescence, 24 h;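 active means growth inhibition of the mutant yeast at or above 50%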;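 further: temperature-sensitive mutant grown at 25 °C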
NALP3 yeast inh = NALP3 inhibition in yeast; inhibition, % at 10 µM; Yeast reconstituted NLRP3/ASC/caspase-1, beta-gal luminescence, 24 h; 330,000 tested, 0.39% active; AID 2825;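 active means inhibition of 50% or more; inactive means inhibition below 50%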
tim10-1 inh = growth inhibitors of tim10-1 mutant yeast; inhibition, % at 20 µM; AID 463190; S. cerevisiae tim10-1 ts strain growth, BacTiter-Glo, 24 h; 330,000 tested, 2.2% active;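 active means inhibition of at least 40%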;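 further: mutant grown at 25 °C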
NALP3 yeast conf = confirmation of NALP3 inhibitors in yeast; 1,300 tested, 81% active; yeast expressing human NALP3, luminescence; inhibition, % at 10 µM; shares compounds with NALP3 yeast inh; AID 435006; in the data active means inhibition above about 48%
Casp1-ASC yeast = active in yeast caspase-1-ASC counter-screen for NALP3 inhibitors. shares compounds with NALP3 yeast inh. yeast expressing Caspase-1-ASC, luminescence counter screen. inhibition, % at 10 µM. 1,000 tested, 66% active
NALP3 yeast rt = retest-confirmed inhibitor of NALP3 in yeast; shares compounds with NALP3 yeast inh; yeast expressing human NALP3, luminescence read-out; inhibition, % at 10 µM; 1,000 tested, 53% active; AID 488794
Large screens that a line does not name were inactive (follow-up assays come after a bar, where shown). Unless noted, no stated cut-off is given here; in the data, active means inhibition above about 50%; inactive means the rest.

CSc1ccc(-c2cc(=O)c3ccccc3o2)cc1	NALP3 yeast inh 62 | NALP3 yeast conf 63 | Casp1-ASC yeast 53 | NALP3 yeast rt 62
CC(C)C(c1nnnn1C1CCCC1)N1CCc2ccccc21 (centres undefined)	none
CCOc1ccc(N2C(=O)C3C(C2=O)C3(c2ccccc2)c2ccccc2)cc1 (centres undefined)	none
COc1ccc([N+](=O)[O-])cc1N(CC(O)CN1CCCCC1)S(=O)(=O)c1ccccc1 (centres undefined)	NALP1 yeast inh 24.7
O=S(=O)(c1ccc(Br)c2nsnc12)N1CCOCC1	none
O=C1CS/C(=C/C(=O)c2cccc(Cl)c2)N1	NALP3 yeast inh 66.0 | NALP3 yeast conf 72.3 | Casp1-ASC yeast 53.5 | NALP3 yeast rt 58.9
CCOC(=O)C1CCCN(C(=O)Cn2c(=O)c3cccn3c3cccnc32)C1 (centres undefined)	none
O=C(CSc1ncn(-c2ccccc2)n1)Nc1ccc(Br)cn1	NALP3 yeast inh 75.3 | NALP3 yeast conf 75.6 | Casp1-ASC yeast 69.3 | NALP3 yeast rt 50.4
CC(OC(=O)/C=C/c1ccccc1)C(=O)Nc1cccc(C#N)c1 (centres undefined)	none (no result: NALP1 yeast inh)
O=C(CN1C(=O)NC(c2ccccc2)(c2ccccc2)C1=O)NCC(=O)Nc1ccc(F)cc1	none (no result: NALP1 yeast inh)
CC(=O)Nc1ccc(S(=O)(=O)N2CCC(C(=O)N[C@@H](C)C(=O)NC3CCCC3)CC2)cc1	none
CCN(CC)c1ccc(Nc2nc(Cl)ncc2Br)cc1	NALP3 yeast inh 53.5 | NALP3 yeast conf 63.6 | Casp1-ASC yeast 54.4 | NALP3 yeast rt inactive
COc1ccc(OC)c(Nc2cc(-c3ccccc3)nc(N)n2)c1	none | NALP3 yeast conf inactive | Casp1-ASC yeast inactive | NALP3 yeast rt inactive
Cc1ccc(C2CN=NC23CCc2ccccc2C3=O)cc1 (centres undefined)	NALP1 yeast inh 37.0
Cc1c(CC(=O)O)c(=O)oc2c(C)c(OCc3nn[nH]n3)ccc12	NALP1 yeast inh 37
COc1ccc(C(C#N)Nc2ccccc2)cc1 (centres undefined)	none
O=C(NNC(=S)Nc1ccc(Br)cc1)c1cccnc1	NALP3 yeast inh 52.6 | NALP3 yeast conf 50.4
CN(CC(=O)Nc1ccccc1Br)C(=O)c1ccccc1-c1nc2ccccc2s1	none
Cc1ccc2oc(C(=O)N3CCCCCC3)c(C)c2c1	NALP3 yeast inh 53.3 | NALP3 yeast conf 62.1 | Casp1-ASC yeast 59.0 | NALP3 yeast rt 52.3
Cc1ccc(C(=O)/C=C2/NC(=O)CS2)cc1	NALP3 yeast inh 60.9 | NALP3 yeast conf 66.9 | Casp1-ASC yeast 52.0 | NALP3 yeast rt 53.7
CN(C)S(=O)(=O)c1ccc(Cl)c(NC(=O)COc2ccccc2[N+](=O)[O-])c1	none
O=C(CSc1nnnn1-c1ccc(Cl)cc1)N1CCc2ccccc2C1	NALP3 yeast inh 56.0 | NALP3 yeast conf 69.7 | Casp1-ASC yeast 78.0 | NALP3 yeast rt 85.5
CCCc1cc(=O)oc2c(C)c(OCC(=O)NC3CCN(Cc4ccccc4)CC3)ccc12	none
CN1CCN(c2nc3ccccn3c(=O)c2C=C(C#N)C#N)CC1	none
O=C(NC1CC1)c1cc2c(s1)-c1ccccc1OC2	NALP1 yeast inh 34.0, NALP3 yeast inh 60.1 | NALP3 yeast conf 74.0 | Casp1-ASC yeast 57.1 | NALP3 yeast rt inactive
O=C1CCNc2ccc(-c3ccccc3)cc21	none
O=C(O)CCCC(=O)NNc1nc(-c2ccccc2)c2cc(Cl)ccc2n1	none
Brc1ccc(-c2cn3c(n2)SCC3)cc1	NALP3 yeast inh 59 | NALP3 yeast conf 64 | Casp1-ASC yeast 63 | NALP3 yeast rt 61
COc1ccc(C2c3sc(=O)[nH]c3SC3C4CCC(C4)C23)cc1 (centres undefined)	NALP3 yeast inh 51 | NALP3 yeast conf 52
CC(NC(=O)C1=CC=CN2CCS(=O)(=O)N=C12)c1ccc(Cl)cc1Cl (centres undefined)	none (no result: NALP1 yeast inh)
C=C1CCN(Cc2ccccc2)S(=O)(=O)c2ccccc21	NALP3 yeast inh 51.5 | NALP3 yeast conf 66.5 | Casp1-ASC yeast inactive | NALP3 yeast rt inactive
Clc1ccc2nc(CSc3nc4ccccc4o3)cn2c1	NALP3 yeast inh 56.7 | NALP3 yeast conf 72.8 | Casp1-ASC yeast 68.6 | NALP3 yeast rt 60.4
CC(=O)Nc1ccc(-c2csc(N/N=C(/C)c3ccccc3)n2)cc1	none (no result: NALP1 yeast inh)
CCN(CC)c1ccc2c(Cl)cc(=O)oc2c1	NALP3 yeast inh 58 | NALP3 yeast conf 53 | Casp1-ASC yeast 59 | NALP3 yeast rt inactive
c1ccc(CNCc2ccco2)cc1	none

Source: PubChem
